Laboratory results as given in PubChem BioAssay (NCATS).
Inconclusive results are not listed. Unless noted, the call rests on the fitted dose curve; in most records, active means well fitted curve in either direction with a large enough effect (not every such curve was filed as active); inconclusive means small, poorly fitted or top-dose-only effect, or another doubt; inactive means flat fitted curve, though single readings scatter.

Key:
[1] = AP1 Signaling Pathway (AID 357); conditions: ME-180 AP-1-bla reporter, EGF-induced, beta-lactamase ratio, 5 h; at 17.2 µM (top of the series) unless noted;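 further: ME-180 reporter cells stimulated with EGF at its EC50 level; on the % scale 0 is the no-effect control and ±100 the full control effect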
Summary of the method: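 In this screen, ME-180 cells in Opti-MEM with 0.5% dialyzed FBS received EC50 EGF and compound titrations for 5 h. AP-1 reporter beta-lactamase was detected via CCF4 ratio, giving AC50 for positive and negative modulators.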

[2] = NFAT Signaling Pathway (AID 444); conditions: Jurkat NFAT-bla M1, carbachol, beta-lactamase ratio, 5 h; at 17.2 µM (top of the series) unless noted;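 further: carbachol stimulus at about its EC50 of 1 µM final; on the % scale 0 is the no-effect control and ±100 the full control effect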
Summary of the method: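 Read-out: CCF4 FRET ratio (460 nm/530 nm) after 1 h RT dye loading, used for %activity and AC50 from titration series. Cells: Jurkat NFAT-β-lactamase/M1 line, treated with compound plus 1 uM carbachol for 5 h, 37 °C.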

[3] = Stat Signaling Pathway (AID 446); conditions: ME-180 SIE beta-lactamase reporter, IL-6 stimulated, 5 h; at 17.2 µM (top of the series) unless noted;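 further: ME-180 cervical cancer cells given 40 pM IL-6 alongside compound; SIE-controlled beta-lactamase reporter measured as 460/530 nm FRET emission ratio; on the % scale 0 is the no-effect control and ±100 the full control effect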
Summary of the method: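 Reporter line: ME-180 cervical carcinoma, SIE-beta-lactamase. Treatment: compound with 40 pM IL-6, 5 hrs, 37 C, in low-serum OPTI-MEM with 10 mM HEPES pH 7.3. Detection: 460/530 nm fluorescence.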

[4] = target: Glucocorticoid receptor (Homo sapiens) (UniProt P04150); assay: GR-GFP Redistribution (AID 450;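 active means compounds whose dose series gives a full or clear partial fitted curve of increased nuclear translocation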; further: potency means the concentration at half of the fitted maximal effect)
Chain of Glucocorticoid receptor (Homo sapiens) (P04150 whole entry, looked up): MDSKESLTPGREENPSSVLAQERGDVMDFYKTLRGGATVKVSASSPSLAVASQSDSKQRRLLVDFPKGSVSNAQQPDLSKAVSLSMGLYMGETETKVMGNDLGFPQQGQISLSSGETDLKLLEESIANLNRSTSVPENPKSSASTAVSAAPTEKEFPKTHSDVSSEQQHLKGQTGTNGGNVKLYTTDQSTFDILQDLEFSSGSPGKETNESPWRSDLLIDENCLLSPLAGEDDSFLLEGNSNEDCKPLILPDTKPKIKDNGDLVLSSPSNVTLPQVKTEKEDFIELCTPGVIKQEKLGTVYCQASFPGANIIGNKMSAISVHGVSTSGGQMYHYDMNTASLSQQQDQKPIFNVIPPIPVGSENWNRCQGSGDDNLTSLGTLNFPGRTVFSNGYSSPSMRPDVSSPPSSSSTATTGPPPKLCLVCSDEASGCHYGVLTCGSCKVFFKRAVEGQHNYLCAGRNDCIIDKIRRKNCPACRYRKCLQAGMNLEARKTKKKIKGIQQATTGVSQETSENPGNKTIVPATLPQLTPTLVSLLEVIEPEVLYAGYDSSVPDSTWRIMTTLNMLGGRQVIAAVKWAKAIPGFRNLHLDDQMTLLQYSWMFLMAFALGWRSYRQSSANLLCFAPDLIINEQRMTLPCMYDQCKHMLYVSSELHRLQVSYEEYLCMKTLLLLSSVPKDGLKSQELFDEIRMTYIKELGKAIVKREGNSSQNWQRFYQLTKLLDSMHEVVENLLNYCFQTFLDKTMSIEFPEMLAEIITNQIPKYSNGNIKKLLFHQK

COc1ccc(OC)c(C2=Nn3c(nnc3C3CCCCC3)SC2)c1
inactive: activity change, negative = inhibition [1] -18.2% | activity change, negative = inhibition [2] -5.08% | activity, negative = inhibition [3] -1.6% | Potency [4] > 20.6 µM

c1ccc(-c2nnc3sc(Cc4cccs4)nn23)cc1
inactive: activity change, negative = inhibition [1] -13.7% | activity change, negative = inhibition [2] -18.2% | activity, negative = inhibition [3] 16.7% | Potency [4] > 20.6 µM

O=C(c1cncc(Br)c1)N1CCCc2ccccc21
inactive: activity change, negative = inhibition [1] 2.83% | activity change, negative = inhibition [2] -6.51% | activity, negative = inhibition [3] -1.14% | Potency [4] > 20.6 µM

CCOC(=O)c1c(C)[nH]sc1=S
inactive: activity change, negative = inhibition [1] 4.4% | activity change, negative = inhibition [2] -1.05% | activity, negative = inhibition [3] -4.25% | Potency [4] > 20.6 µM

CCOc1cc(C2Nc3ccccc3C(=O)N2c2ccccc2OC)ccc1O (centres undefined)
inactive: activity change, negative = inhibition [1] 18.3% | activity change, negative = inhibition [2] 6.73% | activity, negative = inhibition [3] 5.03% | Potency [4] > 20.6 µM

c1coc(-c2nnc3sc(C4CCCCC4)nn23)c1
inactive: activity change, negative = inhibition [1] -14.7% | activity change, negative = inhibition [2] -19.5% | activity, negative = inhibition [3] 6.55% | Potency [4] > 20.6 µM

O=C(NCCN1CCOCC1)c1cc2n(n1)C(C(F)(F)F)CC(c1ccc(F)cc1)N2 (centres undefined)
inactive: activity change, negative = inhibition [1] 2.33% | activity change, negative = inhibition [2] 0.228% | activity, negative = inhibition [3] 8.95% | Potency [4] > 20.6 µM

CCCCOc1ccc(-c2nnc(N)s2)cc1
inactive: activity change, negative = inhibition [1] 2.03% | activity change, negative = inhibition [2] 25.3% | activity, negative = inhibition [3] 10.7% | Potency [4] > 20.6 µM

CCCCc1nc(NCCN2CCOCC2)c(C#N)c2c1COC(C)(C)C2
inactive: activity change, negative = inhibition [1] -15.7% | activity change, negative = inhibition [2] 13.3% | activity, negative = inhibition [3] 1.05% | Potency [4] > 20.6 µM

CC1(C)CC(=O)C(C=Nc2ccc(Cl)cn2)=C(O)C1
inactive: activity change, negative = inhibition [1] -10.2% | activity change, negative = inhibition [2] 17.4% | activity, negative = inhibition [3] 21.1% | Potency [4] > 20.6 µM

CCOC(=O)c1c(C)n(C)c2ccc(OC)c(NC(=O)c3cccs3)c12
inactive: activity change, negative = inhibition [1] -7.29% | activity change, negative = inhibition [2] 5.2% | activity, negative = inhibition [3] -16.1% | Potency [4] > 20.6 µM

COc1ccc(C(O)C(CN2CCOCC2)c2ccccc2)cc1 (centres undefined)
inactive: activity change, negative = inhibition [1] -1.55% | activity change, negative = inhibition [2] 7.08% | activity, negative = inhibition [3] 8.61% | Potency [4] > 20.6 µM

COC(=O)C(NC(=O)c1ccc(F)cc1)(Nc1nc(C)cs1)C(F)(F)F (centres undefined)
inactive: activity change, negative = inhibition [1] -0.49% | activity change, negative = inhibition [2] -21.1% | activity, negative = inhibition [3] -10.7% | Potency [4] > 20.6 µM

O=C1CC(NCc2ccncc2)C(=O)N1c1ccc(Cl)cc1 (centres undefined)
inactive: activity change, negative = inhibition [1] -15.8% | activity change, negative = inhibition [2] 13.2% | activity, negative = inhibition [3] -1.32% | Potency [4] > 20.6 µM

CCOC(=O)NC(O)C(=O)c1cccs1 (centres undefined)
inactive: activity change, negative = inhibition [1] 11.6% | activity change, negative = inhibition [2] -1.46% | activity, negative = inhibition [3] 3.85% | Potency [4] > 20.6 µM

COC(=O)COc1ccc(Oc2nc(SC)nc(N(C)C)n2)nn1
inactive: activity change, negative = inhibition [1] 4.25% | activity change, negative = inhibition [2] 4.35% | activity, negative = inhibition [3] -4.81% | Potency [4] > 20.6 µM

CC1(c2cnc(Nc3ccccc3)s2)CCC(=O)O1 (centres undefined)
inactive: activity change, negative = inhibition [1] -10.6% | activity change, negative = inhibition [2] -7.05% | activity, negative = inhibition [3] 22.3% | Potency [4] > 20.6 µM

O=C1N[C@@H](Cc2cnc[nH]2)C(=O)N2CCC[C@@H]12
inactive: activity change, negative = inhibition [1] 15.2% | activity change, negative = inhibition [2] -19.2% | activity, negative = inhibition [3] 4.85% | Potency [4] > 20.6 µM

COc1cccc(NC(=O)CSC2=C(C#N)C(c3ccco3)C3=C(CCCC3=O)N2)c1 (centres undefined)
inactive: activity change, negative = inhibition [1] -18.7% | activity change, negative = inhibition [2] -16% | activity, negative = inhibition [3] -7.07% | Potency [4] > 20.6 µM

COC(=O)c1cc2c(=O)n3cccc(C)c3nc2n(Cc2cccnc2)c1=N
inactive: activity change, negative = inhibition [1] 7.65% | activity change, negative = inhibition [2] -10.7% | activity, negative = inhibition [3] 15.4% | Potency [4] > 20.6 µM

O=C(O)CC(SCc1ccc(C(=O)O)o1)C(=O)O (centres undefined)
inactive: activity change, negative = inhibition [1] 7.18% | activity change, negative = inhibition [2] -1.8% | activity, negative = inhibition [3] 0.837% | Potency [4] > 20.6 µM

CCN(CC)C(=O)C1CCN(c2ncnc3c2cnn3-c2ccc(C)cc2C)CC1
inactive: activity change, negative = inhibition [1] -10.6% | activity change, negative = inhibition [2] 7.48% | activity, negative = inhibition [3] -7.04% | Potency [4] > 20.6 µM

O=C(Nc1cccnc1)c1cccnc1
inactive: activity change, negative = inhibition [1] 11.7% | activity change, negative = inhibition [2] -7.91% | activity, negative = inhibition [3] 4.68% | Potency [4] > 20.6 µM

C=CCn1c(-c2ccc(OC)c(OC)c2)n[nH]c1=S
inactive: activity change, negative = inhibition [1] 1.93% | activity change, negative = inhibition [2] 9.3% | activity, negative = inhibition [3] -10.7% | Potency [4] > 20.6 µM

CCCCCCn1c(C(C)O)nc2ccccc21 (centres undefined)
inactive: activity change, negative = inhibition [1] 0.304% | activity change, negative = inhibition [2] 5.62% | activity, negative = inhibition [3] -3.73% | Potency [4] > 20.6 µM

CCOC(=O)c1c(C)cccc1OCC(N)=O
inactive: activity change, negative = inhibition [1] -9.84% | activity change, negative = inhibition [2] 0.392% | activity, negative = inhibition [3] -2.4% | Potency [4] > 20.6 µM
